Drawing on ChEMBL document CHEMBL1961873, “Compounds: GSK PKIS; Assays: Nanosyn kinase panel” (2012), this text covers inhibition for 34 compounds.

Molecules are shown by their SMILES.

Chain of Phosphorylase b kinase gamma catalytic chain, skeletal muscle/heart isoform (Homo sapiens) (Q16816 whole entry, looked up, canonical isoform): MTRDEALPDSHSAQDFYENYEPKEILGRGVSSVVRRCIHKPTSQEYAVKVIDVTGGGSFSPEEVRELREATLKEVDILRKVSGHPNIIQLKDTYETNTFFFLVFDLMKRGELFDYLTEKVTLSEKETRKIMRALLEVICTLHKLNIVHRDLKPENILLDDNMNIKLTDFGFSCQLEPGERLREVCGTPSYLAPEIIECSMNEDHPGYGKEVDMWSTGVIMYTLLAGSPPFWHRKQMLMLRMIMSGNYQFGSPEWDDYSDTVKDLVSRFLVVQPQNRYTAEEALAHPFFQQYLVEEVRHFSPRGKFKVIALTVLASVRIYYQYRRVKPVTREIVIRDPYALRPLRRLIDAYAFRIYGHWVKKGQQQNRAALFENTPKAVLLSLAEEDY

The first experiment deals with PAS domain-containing serine/threonine-protein kinase (Homo sapiens) (UniProt Q96RG2). The settings on record: at 1 µM.
Chain of PAS domain-containing serine/threonine-protein kinase (Homo sapiens) (Q96RG2 whole entry, the tested form may be a part): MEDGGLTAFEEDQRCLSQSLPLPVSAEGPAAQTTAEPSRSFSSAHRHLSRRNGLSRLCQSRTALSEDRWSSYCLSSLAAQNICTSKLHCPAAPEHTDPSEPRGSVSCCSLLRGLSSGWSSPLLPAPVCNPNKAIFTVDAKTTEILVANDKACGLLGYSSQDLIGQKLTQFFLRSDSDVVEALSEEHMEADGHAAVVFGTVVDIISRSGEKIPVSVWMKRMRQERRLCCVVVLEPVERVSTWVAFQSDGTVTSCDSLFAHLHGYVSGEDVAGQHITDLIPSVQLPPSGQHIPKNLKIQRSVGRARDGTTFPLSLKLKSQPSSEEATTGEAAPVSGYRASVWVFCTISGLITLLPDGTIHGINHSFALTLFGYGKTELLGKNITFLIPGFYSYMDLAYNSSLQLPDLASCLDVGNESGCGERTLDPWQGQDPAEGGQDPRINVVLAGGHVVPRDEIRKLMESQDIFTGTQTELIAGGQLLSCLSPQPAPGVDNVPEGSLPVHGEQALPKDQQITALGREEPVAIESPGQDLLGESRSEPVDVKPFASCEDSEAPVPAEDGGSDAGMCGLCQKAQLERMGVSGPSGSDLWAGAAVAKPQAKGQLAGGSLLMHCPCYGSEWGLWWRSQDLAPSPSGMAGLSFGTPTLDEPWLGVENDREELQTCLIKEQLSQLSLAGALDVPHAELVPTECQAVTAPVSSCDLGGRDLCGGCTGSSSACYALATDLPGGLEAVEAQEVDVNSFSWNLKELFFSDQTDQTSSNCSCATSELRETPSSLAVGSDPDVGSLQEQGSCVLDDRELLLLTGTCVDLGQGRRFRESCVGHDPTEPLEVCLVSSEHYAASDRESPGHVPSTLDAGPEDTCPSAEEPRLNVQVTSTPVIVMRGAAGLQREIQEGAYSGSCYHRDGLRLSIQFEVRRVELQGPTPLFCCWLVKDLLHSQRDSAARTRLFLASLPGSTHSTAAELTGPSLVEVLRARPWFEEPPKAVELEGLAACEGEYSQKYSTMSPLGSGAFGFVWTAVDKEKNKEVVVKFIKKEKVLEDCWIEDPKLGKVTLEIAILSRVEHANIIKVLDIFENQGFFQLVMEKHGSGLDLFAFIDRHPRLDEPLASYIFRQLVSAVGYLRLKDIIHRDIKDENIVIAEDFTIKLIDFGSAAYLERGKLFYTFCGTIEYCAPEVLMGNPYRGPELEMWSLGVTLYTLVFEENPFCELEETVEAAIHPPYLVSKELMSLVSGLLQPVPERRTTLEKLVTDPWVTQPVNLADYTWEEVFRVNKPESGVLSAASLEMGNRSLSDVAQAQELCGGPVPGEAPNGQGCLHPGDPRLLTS
The inhibition is the relative decrease from the control value, in per cent. With `Cc1ccc(Nc2ccnc(Nc3cccc(C(N)=O)c3)n2)cc1O`, the inhibition is 0.18%.
Turning to `CN(c1ccc(NC(=O)Nc2ccc(OC(F)(F)F)cc2)cc1)c1ccnc(Nc2cccc(S(N)(=O)=O)c2)n1`, the inhibition was found to be 0.28%.
Same read-out and setting: next, `CN1CCN(C(=O)c2ccc(NC(=O)Nc3ccc(N(C)c4ccnc(Nc5ccc(CS(C)(=O)=O)cc5)n4)cc3)cc2)CC1`: 0.27%; `NS(=O)(=O)c1ccc(N/N=C2\C(=O)Nc3ccc(Cl)cc32)cc1`: 1.52%.
The same measure, in the same setting: to `c1ccc(Nc2ncc(-c3ccccc3)o2)cc1` belongs -0.71%; to `CS(=O)(=O)CCNCc1nc(-c2ccc3ncnc(Nc4ccc(OCc5cccc(C(F)(F)F)c5)cc4)c3c2)cs1`, -0.13%.
In the case of `COC(=O)c1ccc2c(c1)C(=Cc1cc(Br)c(O)c(Br)c1)C(=O)N2`, the inhibition was -0.51%.
The same measure, in the same setting: next, `O=C(Nc1ccc(Oc2ccc3[nH]c(NC(=O)c4ccco4)nc3c2)cc1)Nc1cc(C(F)(F)F)ccc1F`: 0.06%; `CC(C)c1ccc(Nc2nccc(-c3cnn4ncccc34)n2)cc1`: -0.93%.
Regarding `CS(=O)(=O)Nc1cccc(-c2ccc3c(NC(=O)C4CC4)n[nH]c3c2)c1`, the inhibition is -0.4%.
`COC(=O)Nc1nc2cc(Oc3ccc(NC(=O)Nc4cccc(Br)c4)cc3)ccc2[nH]1`: the inhibition stood at 1.67%.
On to `N#Cc1cccc(Nc2nccc(-c3cnn4ncccc34)n2)c1`, for which the inhibition came to 0.01%.
For the compound `NS(=O)(=O)c1ccc(Nc2cc(-c3cccc(O)c3)n[nH]2)cc1`, the inhibition is -1.99%.
As to `CC(C)c1ccc2c(c1)NC(=O)/C2=N/Nc1ccc(S(N)(=O)=O)cc1`, the inhibition was 0.24%.
In the case of `Cc1cc(O)cc(C)c1/C=C/c1cncc(C(=O)N(C)C)c1`, the inhibition is -0.85%.
As for `c1ccc(Cc2nc3ccc(Nc4ncnc5ccccc45)cc3[nH]2)cc1`, the inhibition stood at 0.27%.
As to `Cc1ccc(O)cc1Nc1ccnc2ccc(S(C)(=O)=O)cc12`, the inhibition amounted to 4.61%.
Regarding `COc1ccc(-c2nn3ncccc3c2-c2ccnc(Nc3cccc(C(F)(F)F)c3)n2)cc1`, the inhibition came to 0.1%.
For the compound `Cc1nc(-c2ccccc2)n2nc(NCCCN3CCOCC3)ncc12`, the inhibition is -0.06%.
`Nc1nccc(C#Cc2cncnc2Nc2ccc(OCc3cccc(F)c3)c(Cl)c2)n1`: the inhibition was -3.04%.
With `C[C@@H](Oc1cc(-n2cnc3ccc(OCC4CCN(C)CC4)cc32)sc1C(N)=O)c1ccccc1C(F)(F)F`, the inhibition stood at 2.84%.
Take `N#Cc1c(NC(=O)c2ccccc2F)sc2c1CCCC2`: the inhibition turned out to be 1.22%.
Still for that read-out and setting: to `Nc1nccc(-c2c(-c3ccc(F)cc3)ncn2CCCN2CCOCC2)n1` belongs 0.84%; to `COc1cccc(-n2ncc3c(N/N=C/c4ccc(C)cc4)ncnc32)c1`, 0.57%; to `C[C@@H](Oc1cc(-n2cnc3ccc(OC[C@@H](O)CO)cc32)sc1C(N)=O)c1ccccc1Cl`, 1.99%.
Consider `Cc1cc(-c2ccccn2)cc(C)c1/C=C/c1cncc(-c2nn[nH]n2)c1`, for which the inhibition is -1.06%.
With `Cc1ccc2c(-c3ccnc(Nc4cccc(C(F)(F)F)c4)n3)c(-c3ccccc3)nn2n1`, the inhibition is -0.17%.
Consider `CCn1c(-c2nonc2N)nc2ccc(F)cc21`, for which the inhibition worked out at 0.49%.
The same measure, in the same setting: next, `COc1cccc(-n2ncc3c(N/N=C/c4ccc(S(C)(=O)=O)cc4)ncnc32)c1`: 0.02%.
On the same count and under the same terms, next, `Cc1ccc2c(c1)/C(=N/Nc1ccc(S(N)(=O)=O)cc1)C(=O)N2`: 0.32%; `Cc1cc(Cl)cc2c1NC(=O)C2=NNc1ccc(S(N)(=O)=O)cc1`: 1.94%; `Nc1ccc(C#Cc2cncnc2Nc2ccc(OCc3cccc(F)c3)c(Cl)c2)cc1`: 1.56%.
Consider `Oc1cccc(-c2nc(-c3ccccc3)[nH]c2-c2ccncc2)c1`, for which the inhibition is 0.32%.
Regarding `O=C1Nc2ccc(-c3cccnc3)cc2C1=Cc1cc(Br)c(O)c(Br)c1`, the inhibition was determined as 1.32%.

A further experiment concerns the target Phosphorylase b kinase gamma catalytic chain, skeletal muscle/heart isoform (Homo sapiens) (UniProt Q16816). The settings on record: at 0.1 µM.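 Also: values are averaged percent inhibition of PHKG1 kinase activity, from the GSK PKIS inhibitor-set screen.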
For `Cc1ccc(Nc2ccnc(Nc3cccc(C(N)=O)c3)n2)cc1O`, the inhibition was 1.96%.
Consider `CN(c1ccc(NC(=O)Nc2ccc(OC(F)(F)F)cc2)cc1)c1ccnc(Nc2cccc(S(N)(=O)=O)c2)n1`, for which the inhibition was determined as 1.77%.
Take `CN1CCN(C(=O)c2ccc(NC(=O)Nc3ccc(N(C)c4ccnc(Nc5ccc(CS(C)(=O)=O)cc5)n4)cc3)cc2)CC1`: the inhibition is -1.64%.
In the case of `NS(=O)(=O)c1ccc(N/N=C2\C(=O)Nc3ccc(Cl)cc32)cc1`, the inhibition turned out to be 0.25%.
As for `c1ccc(Nc2ncc(-c3ccccc3)o2)cc1`, the inhibition was 2.61%.
As to `CS(=O)(=O)CCNCc1nc(-c2ccc3ncnc(Nc4ccc(OCc5cccc(C(F)(F)F)c5)cc4)c3c2)cs1`, the inhibition was 0.25%.
For `COC(=O)c1ccc2c(c1)C(=Cc1cc(Br)c(O)c(Br)c1)C(=O)N2`, the inhibition is 0.67%.
`O=C(Nc1ccc(Oc2ccc3[nH]c(NC(=O)c4ccco4)nc3c2)cc1)Nc1cc(C(F)(F)F)ccc1F`: the inhibition is 0.41%.
`CC(C)c1ccc(Nc2nccc(-c3cnn4ncccc34)n2)cc1`: the inhibition stood at 2.33%.
For the compound `CS(=O)(=O)Nc1cccc(-c2ccc3c(NC(=O)C4CC4)n[nH]c3c2)c1`, the inhibition stood at 3.02%.
On to `COC(=O)Nc1nc2cc(Oc3ccc(NC(=O)Nc4cccc(Br)c4)cc3)ccc2[nH]1`, for which the inhibition came out at 3.04%.
The same measure, in the same setting: to `N#Cc1cccc(Nc2nccc(-c3cnn4ncccc34)n2)c1` belongs 15.8%.
Turning to `NS(=O)(=O)c1ccc(Nc2cc(-c3cccc(O)c3)n[nH]2)cc1`, the inhibition was found to be 3.73%.
Regarding `CC(C)c1ccc2c(c1)NC(=O)/C2=N/Nc1ccc(S(N)(=O)=O)cc1`, the inhibition is -0.83%.
As to `Cc1cc(O)cc(C)c1/C=C/c1cncc(C(=O)N(C)C)c1`, the inhibition stood at 3.09%.
Turning to `c1ccc(Cc2nc3ccc(Nc4ncnc5ccccc45)cc3[nH]2)cc1`, the inhibition was found to be 2.35%.
Same read-out and setting: next, `Cc1ccc(O)cc1Nc1ccnc2ccc(S(C)(=O)=O)cc12`: 6.2%.
In the case of `COc1ccc(-c2nn3ncccc3c2-c2ccnc(Nc3cccc(C(F)(F)F)c3)n2)cc1`, the inhibition was found to be 3.78%.
Consider `Cc1nc(-c2ccccc2)n2nc(NCCCN3CCOCC3)ncc12`, for which the inhibition came to 0.52%.
As for `Nc1nccc(C#Cc2cncnc2Nc2ccc(OCc3cccc(F)c3)c(Cl)c2)n1`, the inhibition came to 6.86%.
Turning to `C[C@@H](Oc1cc(-n2cnc3ccc(OCC4CCN(C)CC4)cc32)sc1C(N)=O)c1ccccc1C(F)(F)F`, the inhibition came to 1.57%.
Same read-out and setting: to `N#Cc1c(NC(=O)c2ccccc2F)sc2c1CCCC2` belongs 1.23%; to `Nc1nccc(-c2c(-c3ccc(F)cc3)ncn2CCCN2CCOCC2)n1`, 5.3%; to `COc1cccc(-n2ncc3c(N/N=C/c4ccc(C)cc4)ncnc32)c1`, 2.43%.
For the compound `C[C@@H](Oc1cc(-n2cnc3ccc(OC[C@@H](O)CO)cc32)sc1C(N)=O)c1ccccc1Cl`, the inhibition was found to be 0.98%.
Take `Cc1cc(-c2ccccn2)cc(C)c1/C=C/c1cncc(-c2nn[nH]n2)c1`: the inhibition was found to be 3.51%.
Consider `Cc1ccc2c(-c3ccnc(Nc4cccc(C(F)(F)F)c4)n3)c(-c3ccccc3)nn2n1`, for which the inhibition worked out at 2.62%.
On to `CCn1c(-c2nonc2N)nc2ccc(F)cc21`, for which the inhibition was 6.81%.
Turning to `COc1cccc(-n2ncc3c(N/N=C/c4ccc(S(C)(=O)=O)cc4)ncnc32)c1`, the inhibition amounted to 2.42%.
Regarding `Cc1ccc2c(c1)/C(=N/Nc1ccc(S(N)(=O)=O)cc1)C(=O)N2`, the inhibition is 1.32%.
In the case of `Cc1cc(Cl)cc2c1NC(=O)C2=NNc1ccc(S(N)(=O)=O)cc1`, the inhibition is 3.63%.
In the case of `Nc1ccc(C#Cc2cncnc2Nc2ccc(OCc3cccc(F)c3)c(Cl)c2)cc1`, the inhibition is 4.22%.
On to `Oc1cccc(-c2nc(-c3ccccc3)[nH]c2-c2ccncc2)c1`, for which the inhibition was determined as 4.05%.
Take `O=C1Nc2ccc(-c3cccnc3)cc2C1=Cc1cc(Br)c(O)c(Br)c1`: the inhibition was found to be 3.37%.
